# Data published in PubChem BioAssay.
# What was measured:
# [1] = tested on: Human papillomavirus type 1a protein E7 (residues 44-93); experiment: small molecules binding HPV E7 44-93 – biochemical, small-molecule microarray, residues 44-93, 635 nm fluorescence, primary screen (AID 1108); settings: fluorescence 635 nm, higher = more signal;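 note: E7 fragment applied at 1 µg/mL in TBST for 1 h at 4 C; score combines spot fluorescence with its signal to noise ratio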
# [2] = hepatitis C replication reporter changes, two-sided – Huh7 cells, luciferase reporter, HCV replication inhibitor project, primary screen (AID 1109); settings: Huh7 HCV replicon luciferase reporter, 48 h; higher = more signal;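 note: huh7 hepatoma cells harbouring a luciferase neomycin HCV replicon reporter; luciferase luminescence as measure of HCV replicon replication; test concentration not given here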
# [3] = molecular target: Left-right determination factor 2 (Homo sapiens) (UniProt O00292); experiment: small molecules binding LEFTY2 protein – biochemical, small-molecule microarray, 635 nm fluorescence scan, primary screen (AID 1110); settings: higher = more signal
# [4] = molecular target: Calmodulin-1 (Homo sapiens) (UniProt P0DP23); experiment: small molecules binding calmodulin-1 with EGTA – biochemical, small-molecule microarray, Cy5-labelled CALM1, profiling panel (AID 1111); settings: Cy5-CALM1 binding fluorescence, higher = more signal;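 note: labelled calmodulin applied in Tris saline Tween buffer holding calcium plus EGTA and DTT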
# [5] = molecular target: Calmodulin-1 (Homo sapiens) (UniProt P0DP23); experiment: small molecules binding Ca-loaded calmodulin-1 – biochemical, small-molecule microarray, Cy5-labelled CALM1, plus calcium, artefact control for SMM control-protein annotation, profiling panel (AID 1112); settings: Cy5-CALM1 binding fluorescence, higher = more signal;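 note: score merges spot fluorescence with signal to noise from triplicate slides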
# [6] = probe aWnt5a binding to arrayed compounds – biochemical, biotinylated probe, 635/667 nm fluorescence, primary screen (AID 1113); settings: small-molecule microarray, higher = more signal;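 note: score merges 667 nm fluorescence intensity with signal-to-noise per printed feature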
# [7] = probe aShh binding to arrayed compounds – biochemical, biotinylated probe, 635/667 nm fluorescence, primary screen (AID 1114); settings: small-molecule microarray, higher = more signal;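 note: probe is biotin-labelled aShh protein from a stem cell growth factor screen; measures binding of labelled protein to compounds printed on the slide; score merges feature fluorescence at 667 nm with signal-to-noise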
# [8] = probe aNog binding to arrayed compounds – biochemical, biotinylated probe, 635/667 nm fluorescence, primary screen (AID 1115); settings: small-molecule microarray, higher = more signal;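 note: probe is biotinylated aNog protein used at 0.15 µg/mL for 1 h at 4 C; z-score combines 667 nm fluorescence of each spot with its signal to noise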
# [9] = molecular target: Torsin-1A-interacting protein 1 (Homo sapiens) (UniProt Q5JTV8); experiment: compound microarray binding of lysate hLAP1 – cell lysate, small-molecule microarray, COS7 lysate, 635/667 nm fluorescence, primary screen (AID 1116); settings: 635 nm fluorescence, higher = more signal
# [10] = molecular target: Alpha-bungarotoxin (Bungarus multicinctus) (UniProt P60615); experiment: compounds binding labelled alpha-BTX control protein – biochemical, small-molecule microarray, Alexa647 label, 635/667 nm fluorescence, artefact control for SMM control protein annotation, profiling panel (AID 1117); settings: alpha-BTX-A647 binding fluorescence, higher = more signal
# Sequence of Alpha-bungarotoxin (Bungarus multicinctus) (P60615 whole entry, looked up): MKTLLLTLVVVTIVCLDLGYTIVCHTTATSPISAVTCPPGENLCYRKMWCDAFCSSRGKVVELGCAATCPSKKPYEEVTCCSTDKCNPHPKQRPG
# Sequence of Left-right determination factor 2 (Homo sapiens) (O00292 whole entry, looked up): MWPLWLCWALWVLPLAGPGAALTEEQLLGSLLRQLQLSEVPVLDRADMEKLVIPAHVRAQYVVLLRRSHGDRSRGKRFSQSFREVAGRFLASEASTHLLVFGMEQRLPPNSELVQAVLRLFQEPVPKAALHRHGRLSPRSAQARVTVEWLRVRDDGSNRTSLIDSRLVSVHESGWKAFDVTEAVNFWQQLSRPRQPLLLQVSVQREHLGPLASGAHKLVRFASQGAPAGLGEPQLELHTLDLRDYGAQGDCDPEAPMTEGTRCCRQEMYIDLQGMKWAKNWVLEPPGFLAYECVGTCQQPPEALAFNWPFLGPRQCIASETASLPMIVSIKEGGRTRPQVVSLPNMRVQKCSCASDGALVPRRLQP
# Sequence of Torsin-1A-interacting protein 1 (Homo sapiens) (Q5JTV8 whole entry, looked up): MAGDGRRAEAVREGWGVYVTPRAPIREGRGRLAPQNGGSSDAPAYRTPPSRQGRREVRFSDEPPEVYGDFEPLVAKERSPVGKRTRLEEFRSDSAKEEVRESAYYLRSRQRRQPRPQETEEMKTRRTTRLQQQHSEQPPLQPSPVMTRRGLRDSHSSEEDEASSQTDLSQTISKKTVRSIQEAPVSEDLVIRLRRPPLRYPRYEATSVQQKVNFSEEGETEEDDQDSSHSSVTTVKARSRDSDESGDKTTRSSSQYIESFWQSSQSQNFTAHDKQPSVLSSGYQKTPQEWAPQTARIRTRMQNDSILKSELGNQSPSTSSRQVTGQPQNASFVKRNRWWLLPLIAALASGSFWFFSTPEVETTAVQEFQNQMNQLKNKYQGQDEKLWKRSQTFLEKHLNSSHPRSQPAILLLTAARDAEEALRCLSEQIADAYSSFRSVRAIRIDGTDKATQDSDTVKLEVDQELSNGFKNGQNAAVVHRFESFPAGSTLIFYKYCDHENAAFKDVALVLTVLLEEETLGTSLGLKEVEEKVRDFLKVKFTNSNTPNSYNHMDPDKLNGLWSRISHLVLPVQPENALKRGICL
SMILES,composite z-score [1],z-score [2],composite z-score [3],composite z-score [4],composite z-score [5],composite z-score [6],composite z-score [7],composite z-score [8],composite z-score [9],composite z-score [10]
C=C[C@H](OC)[C@@H](O)c1ccc(OC)c(O)c1,-1.25,0.622,-1.77,-1.06,-0.597,-0.0981,-0.0035,-0.326,-0.435,-0.646
COCCOC(=O)N1C(=O)[C@@]2(c3cc(C#CCC(C(=O)OC)C(=O)OC)ccc31)[C@H](C(N)=O)[C@H]1C(=O)O[C@H](c3ccccc3)[C@H](c3ccccc3)N1[C@@H]2c1ccccc1OCCO,1.31,-3.36,0.584,1.44,0.308,0.0297,-0.182,-0.263,0.146,0.899
COC(=O)[C@@]1(Cc2ccc(OC)cc2)[C@@H]2[C@@H](CC(=O)[C@H]2CC(=O)C(=O)N(C)C)CN1C(=O)c1ccccc1,1.42,-2.35,0.243,2.66,1.51,0.346,2.46,0.899,1.51,1.67
CO[C@H]1O[C@H](CO)[C@@H](OC(=O)CCc2ccccc2)[C@@H]2OC(=O)[C@@H](Cc3ccc4ccccc4c3)C/C=C/C[C@H](Cc3ccc4ccccc4c3)C(=O)O[C@@H]12,0.349,0.228,-0.817,-0.452,-0.119,-0.202,-0.0709,-0.266,-0.0222,1.33
Cc1cccc([C@H]2C[C@H]3C(Br)=C[C@@]2(CO)C(=O)[C@]32CO2)c1,0.863,-1.27,-0.427,-0.496,-0.0921,-0.0566,-0.0348,0.247,-0.374,-0.357
COc1ccc(C(=O)Nc2cccc(CN3C(=O)[C@]4(O[C@H](CC(=O)N(CCO)Cc5ccccc5)[C@@H]([Si](C)(C)c5ccc(OC)cc5)[C@@H]4C)c4ccccc43)c2)cc1,0.753,-3.73,0.546,-0.0878,-0.342,0.093,-0.0192,-0.0315,0.566,0.696
Cc1ccc(S[C@]2(C(=O)NC3CC3)CC(=O)N(C3Cc4ccccc4C3)[C@@H]2c2ccc(CO)cc2I)cc1,0.451,-2.14,-1.05,2.09,-0.628,-0.0758,-0.375,0.144,-0.623,-0.0871
CCN1C(=O)C2CC(=O)C3C(CN(S(=O)(=O)c4ccc(C)cc4)C3c3ccc(C)cc3)C2C1=O (stereo not given),-1.69,-2.44,0.015,1.85,0.495,-0.0269,0.749,0.685,1.08,-0.344
[N-]=[N+]=NCc1ccccc1[C@H]1OC(c2ccc(OCCCO)cc2)=N[C@@]1(Cc1ccccc1N=[N+]=[N-])C(=O)O,1.41,-0.304,-0.0361,1.82,0.83,-0.0161,0.385,0.19,0.765,1.98
COc1ccc(CCNC(=O)[C@@]2(C)c3ccccc3C(=O)N(Cc3ccc(OC(F)(F)F)cc3)[C@H]2c2ccc(CO)cc2)cc1,1.06,-1.84,0.243,-0.717,-0.944,0.0148,0.0181,-0.737,0.986,1.04
CCOC(=O)C[C@H]1[C@H](OC(=O)c2cc3ccccc3oc2=O)[C@@H](NC(=O)c2ccc(-c3ccccc3)cc2)c2cc(OCCCO)ccc2N1C(=O)Cc1ccc(OC)cc1,0.697,-0.971,0.497,-0.0241,-0.273,-0.0735,-0.0035,0.179,0.674,0.731
COCCCNC(=O)[C@@]1(Cc2ccccc2I)c2ccccc2C(=O)N(C2CCCCC2)[C@H]1c1ccc(CO)cc1,1.13,-1.45,-0.418,0.634,0.305,-0.0061,0.313,-0.417,1.57,1.19
COC(=O)C1(CC(C)C)C=C2C(=C(C)C(=O)C2C)CN1 (stereo not given),-0.412,-1.01,-0.253,0.0595,0.89,0.432,1.79,0.825,0.653,0.096
CC1(C)OB(/C=C\CC(OC(=O)c2ccncc2)c2ccccc2)OC1(C)C (stereo not given),0.0565,-0.382,-1.46,-2.58,-2.34,-0.124,0.0469,-0.76,0.161,-0.778
O=C1N(Cc2ccccc2)Cc2ccccc2C[C@@]12COC(c1ccc(OCCCO)cc1)=N2,1.19,-3.52,-0.0607,0.273,0.519,-0.043,0.0287,1.09,0.724,0.491
CC1C2C(CCCO)=CC(C3C(=O)N(C)C(=O)C23)N1Cc1cccc(OC(F)(F)F)c1 (stereo not given),1.47,-0.75,0.101,1.65,0.841,0.0317,0.522,1.64,1.62,1.42
O=C(NCC(F)(F)F)[C@@H]1c2ccccc2C(=O)N(Cc2cc(C(F)(F)F)cc(C(F)(F)F)c2)[C@H]1c1ccc(CO)cc1,0.236,-1.04,-0.244,-0.0722,0.122,0.0377,-0.0035,-0.103,0.653,0.0956

SMILES,composite z-score [1],z-score [2],composite z-score [3],composite z-score [4],composite z-score [5],composite z-score [6],composite z-score [7],composite z-score [8],composite z-score [9],composite z-score [10]
O=C1O[C@H](c2ccccc2)[C@H](c2ccccc2)N2[C@H]1[C@@H](C(=O)N1CCN(c3ncccn3)CC1)[C@]1(C(=O)Nc3ccc(C#CC4(O)CCCCCC4)cc31)[C@H]2c1ccc(O)cc1,1.07,-0.317,0.15,1.14,0.792,-0.0037,0.106,-0.0496,0.679,2.18
COc1ccc([Si](C)(C)[C@H]2[C@H](CC(=O)N(CCO)Cc3ccccc3)O[C@@]3(C(=O)N(Cc4cccc(N5CCCCC5=O)c4)c4ccccc43)[C@@H]2C)cc1,0.558,-4.06,0.384,-0.0075,0.117,-0.147,0.235,-0.0863,-0.0746,0.595
CC(=O)NCCCC[C@@H]1NC(=O)[C@H]2C[C@@H](C(=O)NCCCCCN)[C@@H](c3ccc(O)cc3)N2C1=O,1.36,0.199,0.777,0.536,0.973,-0.1,-0.0211,-0.221,0.852,0.988
C=CCNC(=O)[C@H]1[C@@H]2C(=O)O[C@@H](c3ccccc3)[C@@H](c3ccccc3)N2[C@@H](c2ccc(OCCO)cc2)[C@]12C(=O)N(C(=O)OCCOC)c1ccc(C#CCC(C(=O)OC)C(=O)OC)cc12,1.41,-1.54,0.158,1.58,0.81,0.291,2.08,1.42,2.68,1.63
CC[C@@H](O[Si](C#C[Si](C(C)C)(C(C)C)C(C)C)(C(C)C)C(C)C)c1cn([C@H](CO)Cc2ccccc2)nn1,1.02,-0.126,0.498,0.229,-0.24,-0.148,-0.0769,0.184,0.739,0.167
C=CC[C@@]1(C(=O)NCCCOC)N=C(c2ccc(OCCCO)cc2)O[C@@H]1c1ccccc1CN=[N+]=[N-],1.42,-2.12,0.266,1.66,0.414,0.0391,-0.13,0.396,0.957,1.19
O=C1C[C@@](C(=O)NCC(F)(F)F)(c2ccc([N+](=O)[O-])cc2)[C@@H](c2ccc(CO)cc2I)N1CC12CC3CC(CC(C3)C1)C2,1.31,-3.3,0.0604,0.595,0.149,-0.0843,-0.314,-0.229,0.349,1.23
O=C1C2C=CC(C(O)C3CCCCC3)N(Nc3ccccc3F)C2C(=O)N1c1ccccc1 (stereo not given),1.45,-1.49,0.135,2.06,1,0.0993,-0.0054,-0.0116,1.27,2.4
COc1ccc([Si](C)(C)[C@H]2[C@H](CC(=O)N3CCC[C@H]3CO)O[C@@]3(C(=O)N(C)c4c(Br)cc(C)cc43)[C@@H]2C)cc1,1.45,-2,0.946,0.783,0.339,1.19,1.28,0.241,0.128,1.26
COc1ccc(C#Cc2ccc3c(c2)[C@]2(C(=O)N3)[C@H](c3ccccc3OCCO)N3[C@H](c4ccccc4)[C@H](c4ccccc4)OC(=O)[C@H]3[C@@H]2C(=O)NC[C@H](O)c2ccccc2)cc1,1.32,-2.93,1.02,1.11,-0.127,-0.0846,-0.16,-0.479,1.01,1.26
C[C@@]1([C@@H](NS(=O)(=O)c2cccc3cccnc23)c2ccc(-c3ccccc3)cc2)C[C@H]1C1CCCCC1,0.917,-0.479,-0.504,1.02,1.38,0.122,1.05,2,0.562,0.33
COc1cc2c(cc1OC)CN(C(=O)[C@@H]1[C@H]3C(=O)O[C@H](c4ccccc4)[C@H](c4ccccc4)N3[C@H](c3ccc(O)cc3)[C@@]13C(=O)Nc1ccc(C#CC4=CCCCC4)cc13)CC2,0.244,-1.49,0.512,1.07,0.319,0.0044,-0.011,0.14,0.635,0.891
CC(C)c1ccc(NN2C(C(O)C3=C[C@H]4C[C@@H](C3)C4(C)C)C=CC3C(=O)N(c4ccccc4)C(=O)C32)cc1 (stereo not given in full),0.796,-0.637,0.368,2.46,0.977,0.0403,0.907,2.06,1.54,1.64
CCCCC(=C=CC[C@@H](O)c1ccc(OCCO)cc1)CCO,-0.919,-0.96,-0.488,-0.45,0.0486,-0.101,-0.154,-0.314,0.764,0.657
NCCCCCCNC(=O)[C@@H]1C[C@@H]2C(=O)NCC(=O)N2[C@@H]1c1cccc(OCCO)c1,1.3,-0.453,1.09,-0.115,0.293,0.14,0.0639,-0.077,0.95,0.872
C[C@]12C(=O)N(CCO)[C@@H]3C(=O)N(c4ccc(Cl)cc4)CC=CC31O[C@@H]1/C=C\CCCOC(=O)C12 (stereo not given in full),-0.576,-0.445,-1.59,0.409,0.186,-0.18,-0.154,-0.153,-0.759,-0.181
O=C1O[C@H](c2ccccc2)[C@H](c2ccccc2)N2[C@H]1[C@@H](C(=O)Nc1nc3ccccc3s1)[C@]1(C(=O)Nc3ccccc31)[C@H]2c1ccccc1OCCO,1.39,-2.72,0.364,2.01,0.736,-0.0405,-0.0289,-0.501,2.27,1.69
